# Values of other authors in PubChem BioAssay AID977611.
# About 3,900 (100%) of roughly 3,900 compounds were called active. No cut-off is given here; in the data, nearly all actives have Kd up to about 4200 µM. So high a share suggests a set chosen from earlier hits. Some of the results follow. Numbered stars: 1 amine (or outer) side, 2 acyl side, 3 side chain; on linkers, the order of the positions; unused ones are H or OH. Where a SMILES comes first, the peptide text is derived from it. Square brackets hold non-standard residues; d marks the D form. Peptide text beside a SMILES is read from it. X1 = C[n+]1cc(C[C@H](N[*:1])C(=O)[*:2])n(CCCCCCCCc2ccccc2)c1; Thr(P(OH)3+) = C[C@@H](O[P+](O)(O)O)[C@H](N)C(=O)O
# Test: PubChem AID 977611
# Conditions: PDB protein-ligand complexes, literature Kd
compound,measurement,setting,value
CC[C@H](C)[C@H](NC(=O)[C@H](CO)NC(=O)[C@@H]1CCCN1C(=O)[C@H](C)N)C(=O)N[C@@H](CC(=O)O)C(=O)N[C@@H](CCCNC(N)N)C(=O)N[C@@H](CO)C(=O)N[C@H](C(=O)N[C@@H](CCCCN)C(=O)N1CCC[C@H]1C(=O)N[C@@H](C)C(=O)O)[C@@H](C)O (HELM PEPTIDE1{A.P.S.I.D.[NC(N)NCCC[C@H](N[*:1])C(=O)[*:2]].S.T.K.P.A}$$$$V2.0),Kd,"protein: mouse Gads T cell adaptor C-terminal SH3 domain, PDB entry 1h3h",0.22 µM (active)
CC(C)(CO[P+](O)(O)O[P+](O)(O)OC[C@H]1O[C@@H](n2cnc3c(N)ncnc32)[C@H](O)[C@@H]1O[P+](O)(O)O)[C@@H](O)C(=O)NCCC(=O)NCCSC(=O)CC[C@@H]1C(=O)CC[C@]2(C)C(=O)CC[C@@H]12,Kd,"protein: HTH-type transcriptional repressor KstR2, PDB entry 4w97",0.08 µM (active)
CC(C)(CO[P+](O)(O)O[P+](O)(O)OC[C@H]1O[C@@H](n2cnc3c(N)ncnc32)[C@H](O)[C@@H]1O[P+](O)(O)O)[C@@H](O)C(=O)NCCC(=O)NCCSC(=O)c1ccc2ccccc2c1O,Kd,"protein: 1,4-Dihydroxy-2-naphthoyl-CoA synthase MenB, PDB entry 4qij",2.9 µM (active)
H-LKTKLL-OH,Kd,"protein: coatomer alpha subunit, PDB entry 4j8b",16.1 µM (active)
H-KTKLL-OH,Kd,"protein: Coatomer subunit beta', PDB entry 4j78",22.5 µM (active)
O=C(Nc1ccc2[nH]nc(-c3ccncc3)c2c1)[C@@H]1CCN(CC(=O)N2CCN(c3ccc(-c4ncccn4)cc3)CC2)C1,Kd,"protein: Mitogen-activated protein kinase 1 ERK2, PDB entry 4qta",0.2 µM (active)
CC(=O)c1ccc(N2CCN(C(=O)CN3CC[C@@H](C(=O)Nc4ccc(O)c(Cl)c4)C3)CC2)cc1,Kd,"protein: Mitogen-activated protein kinase 1 ERK2, PDB entry 4qyy",0.05 µM (active)
C/C(=N\Nc1nc2ccccc2s1)c1ccc(-c2cccc(S(=O)(=O)NC(=O)CCCCCc3ccccc3)c2)o1,Kd,"protein: BCL-2-LIKE PROTEIN 1, PDB entry 3zk6",0.46 µM (active)
CNCc1ccc(C(F)(F)F)cc1,Kd,"protein: Dihydropteroate synthase BaDHPS, PDB entry 4nl1",130 µM (active)
Nc1ncnc2c1ccn2[C@@H]1O[C@@H]2CO[P+](O)(O)O[C@H]2[C@H]1O,Kd,"protein: Potassium/sodium hyperpolarization-activated cyclic nucleotide-gated channel 4 hHCN4, PDB entry 4nvp",0.027 µM (active)
Nc1ncnc2c1ncn2[C@@H]1O[C@@H]2CO[P+](O)(O)O[C@H]3[C@@H](O)[C@H](n4cnc5c(N)ncnc54)O[C@@H]3CO[P+](O)(O)O[C@H]2[C@H]1O,Kd,PDB entry 4qsh,8 µM (active)
same,Kd,"protein: PstA, PDB entry 4wk1",1.3 µM (active)
same,Kd,"protein: Staphylococcus aureus PII-like signal transduction protein PstA, PDB entry 4d3h",0.37 µM (active)
CC(=O)C(O)(O)[C@@H](O)CO[P+](O)(O)O,Kd,"protein: Transcriptional regulator LsrR, PDB entry 4l4z",2.1 µM (active)
CC(C)CC(=O)C(O)(O)[C@@H](O)CO[P+](O)(O)O,Kd,"protein: Transcriptional regulator LsrR, PDB entry 4l50",0.88 µM (active)
CC(CO)CCC[P+](O)(O)O[P+](O)(O)O (stereo not drawn),Kd,"protein: Intracellular B30.2 Domain of BTN3A1, PDB entry 4n7u",0.51 µM (active)
Nc1nc2c([nH]c[n+]2[C@@H]2O[C@H](CO[P+](O)(O)O[P+](O)(O)O[P+](O)(O)O)[C@@H](O)[C@H]2O)c(=O)[nH]1,Kd,"protein: GTPase domain of Septin 10 from Schistosoma mansoni, PDB entry 4kva",115 µM (active)
same,Kd,"protein: eukaryotic translation initiation factor eIF5B (517-858) from Chaetomium thermophilum, PDB entry 4ncn",2.12 µM (active)
Nc1nc2c([nH]c[n+]2[C@@H]2O[C@H](CO[P+](O)(O)O[P+](O)(O)C[P+](O)(O)O)[C@@H](O)[C@H]2O)c(=O)[nH]1,Kd,"protein: Interferon-induced GTP-binding protein Mx1 stalkless-MxA, PDB entry 4p4s",11.5 µM (active)
Nc1nc2c([nH]c[n+]2[C@@H]2O[C@@H]3CO[P+](O)(O)O[C@H]3[C@H]2O)c(=O)[nH]1,Kd,"protein: Cyclic nucleotide-gated potassium channel mll3241, PDB entry 4muv",1.73 µM (active)
Nc1nc2c([nH]c[n+]2[C@@H]2O[C@H](CO[P+](O)(O)O[P+](O)(O)O)[C@@H](O)[C@H]2O)c(=O)[nH]1,Kd,"protein: Ferrous iron uptake transporter protein B FeoB(A143S mutant), PDB entry 4non",5.71 µM (active)
same,Kd,"protein: GTPase domain of Septin 10 from Schistosoma mansoni, PDB entry 4kv9",146 µM (active)
same,Kd,"protein: Interferon-induced GTP-binding protein Mx1 stalkless-MxA, PDB entry 4p4t",41 µM (active)
same,Kd,"protein: Mitochondrial dynamic protein MID51, PDB entry 4nxv",3.8 µM (active)
CC(=O)N[C@H]1[C@@H](O[P+](O)(O)O[P+](O)(O)OC[C@H]2O[C@@H](n3ccc(=O)[nH]c3=O)[C@H](O)[C@@H]2O)O[C@H](CO)[C@@H](O)[C@@H]1O,Kd,"protein: UDP-N-acetylglucosamine 1-carboxyvinyltransferase(C115D mutant), PDB entry 3v4t",77 µM (active)
same,Kd,"protein: UDP-N-acetylglucosamine 1-carboxyvinyltransferase, PDB entry 3upk",50 µM (active)
CCCCCCCCCCC[C@@H](O)CC(=O)O[C@@H]1[C@@H](N)[C@@H](O[P+](O)(O)O[P+](O)(O)OC[C@H]2O[C@@H](n3ccc(=O)[nH]c3=O)[C@H](O)[C@@H]2O)O[C@H](CO)[C@H]1O,Kd,"protein: UDP-3-O-[3-hydroxymyristoyl] N-acetylglucosamine deacetylase, PDB entry 4mdt",10 µM (active)
CC1=C(SC[C@H](NC(=O)CC[C@H](N)C(=O)O)[C@H](O)NCC(=O)O)C(=O)c2ccccc2C1=O,Kd,"protein: protein yqjG, PDB entry 4g0k",4.3 µM (active)
CCCCCCCCCCCCOS(O)(O)O,Kd,"protein: Beta-lactoglobulin, PDB entry 4gny",52 µM (active)
CC(=O)N1CCC[C@H]1C(=O)N[C@@H](CC(C)C)C(=O)N[C@@H](Cc1c[n+](C)cn1CCCCCCCCc1ccccc1)C(=O)N[C@@H](CO)C(=O)N[C@H](C(N)=O)[C@@H](C)O[P+](O)(O)O (Ac-PL[X1]S[Thr(P(OH)3+)]-NH2),Kd,"protein: Serine/threonine-protein kinase PLK1 PBD, PDB entry 4o6w",0.003 µM (active)
CC[C@H](C)[C@H](NC(=O)[C@@H](NC(=O)[C@H](CC(C)C)NC(=O)[C@H](CCC(=O)O)NC(=O)[C@H](CCC(=O)O)NC(=O)[C@H](CCC(N)=O)NC(=O)[C@@H]1CCCN1C(=O)[C@H](CC(=O)O)NC(=O)[C@H](CO)NC(=O)CNC(=O)[C@H](Cc1ccc(O)cc1)NC(=O)[C@H](CC(C)C)NC(=O)[C@H](CCC(=O)O)NC(=O)[C@H](C)NC(=O)[C@H](CC(C)C)NC(=O)[C@@H](N)CCSC)[C@@H](C)CC)C(=O)O,Kd,"protein: mouse Partitioning defective 3 homolog, PDZ 3 domain, PDB entry 2koh",6 µM (active)
